Measurements: PubChem BioAssay (NCI)
Values joined by “and” are separate entries in the source; they are usually repeats but may differ in a detail not shown here. Equal entries are not always repeated. The panel holds about 83,000 compounds, 20% with a hit somewhere; the sample as a whole holds those more often.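 Cells were grown in 96-well plates and exposed to the test compound at a single concentration for 48 hours; results are reported as percent growth, with values below 10 considered active.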 Active and inactive are the calls of the source.

What follows are compounds tested on SK-MEL-2 melanoma (assay: NCI-60 one-dose screen, 48 h (100 = growth as untreated, 0 = no growth, -100 = all killed)). Conditions: 10 µM unless noted.

SMILES | growth
Cc1cc(C(C)(CC(C)C)c2ccc(O)c(C)c2)ccc1O | 104% (inactive)
O=C1c2cccnc2-c2nccc3c2c1nc1cc(Br)ccc13 | 16.8% (inactive) and -59% (active)
NC(=S)N/N=C\c1nccc2c(C(F)(F)C(F)(F)C(F)(F)F)cccc12 | 7.18% (active)
N#CSCc1ccc(Cl)c(CSC#N)c1 | 83.2% (inactive)
CC(=O)Nc1cccc2cc(O)ccc12 | 125% (inactive) and 101% (inactive)
O=C1c2ccccc2C(=O)c2sc(Nc3ccc(Cl)cc3)nc21 | 35.9% (inactive)
CCCCCC(CCCCC)C(=O)O | 99.2% (inactive)
CN(C)c1ccc(C(=C2C=CC(=[N+](C)C)C=C2)c2ccc(N(C)C)cc2)cc1 (tested in a mixture with another compound) | -66.9% (active)
Nc1ncnc2c1ncn2C1OC(CO)C(O)C1O (stereo not drawn) | 144% (inactive) and 67.2% (inactive) and 121% (inactive)
Oc1c(Br)cc(Cl)cc1C(c1cc(Cl)cc(Br)c1O)C(Cl)(Cl)Cl | -30.2% (active)
CC1OC(OC2C(OC3CCC4(C)C(CCC5(C)C4CC=C4C6CC(C)(C)CCC6(CO)C(O)CC45C)C3(C)C)OC(C(=O)O)C(OC3OC(COC4OC(CO)C(O)C(O)C4O)C(O)C(O)C3O)C2O)C(O)C(O)C1O (stereo not drawn) | -75.3% (active)
O=Nc1ccccc1N=O | 90.2% (inactive)
CN(Cc1cnc2nc(N)nc(N)c2n1)c1ccc(C(=O)NC(CCC(=O)O)C(=O)O)cc1 (stereo not drawn) | 79.6% (inactive)
